# Data from PubChem BioAssay (Tox21).
# Where “and” joins values, the source holds several entries; their conditions need not be identical. Equal values may be shown once. Inconclusive results are not listed. A call without a number means that no potency is given here. Some compounds were tested as several samples or in several runs, with calls that do not always agree. Calls of active or inactive are those of the source. Unless noted, calls come from the whole dose curve.
# Legend:
# [1] = Nuclear factor erythroid 2-related factor 2/antioxidant responsive element (Nrf2/ARE) small molecule agonists: qHTS cell viability counter screen in human keratinocytes (AID 1919968; active = well fitted curve in the direction sought with a large enough effect in the repeat runs; an effect the other way counts as inactive or inconclusive; note: nearly all actives have a fitted effect of over 55% in size; note: potency is the fitted concentration of half-maximal effect)
# Summary of the method: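 Measured as CellTiter-Fluor fluorescence, this readout tracks cytotoxicity in the same wells as the ARE-luciferase screen. HaCaT reporter cells (1,500/well) received compounds after a 5 h pre-incubation and were exposed for 23 h.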
# [2] = biological target: KiSS-1 receptor (Homo sapiens) (UniProt Q969F8); assay: Human kisspeptin (KISS1R) small molecule agonists, calcium flux assay in KISS1R-HEK293 cells (AID 1920064; active = well fitted curve in the direction sought with a large enough effect in the repeat runs; an effect the other way counts as inactive or inconclusive)
# Summary of the method: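 Measures KISS1R agonism through calcium-sensitive dye fluorescence in stably transfected HEK293 cells, read for 3 min after pin-tool compound delivery; 15-point titrations in triplicate.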
# [3] = G protein-coupled receptor (GPCR) small molecule agonists, calcium flux assay: HEK293 wild type cell line counter screen (AID 1920065); note: potency is the fitted concentration of half-maximal effect
# Summary of the method: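 Readout: fluorescence at 480 nm excitation/540 nm emission, sampled at 1 s intervals for 3 min. Cells had been cultured 18 h, then dye-loaded 1 h at 37 C before compound or ATP addition.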
# [4] = p53 small molecule agonists, cell-based qHTS assay with rat liver microsomes (AID 1963578)
# Summary of the method: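 Read-out is beta-lactamase reporter fluorescence (LiveBLAzer, 2 h, room temperature, dark) in p53RE-bla cells treated 16 h at 37 C with compound, rat liver microsomes and NADPH, both 0.5 mg/mL final.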
# [5] = p53 small molecule agonists, cell-based qHTS assay: qHTS cell viability counter screen (AID 1963581); note: nearly all actives have a fitted effect of over 45% in size
# Summary of the method: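 In the same plates used for the p53 bla reporter, HCT-116 cells given compounds for 16 h at 37 C received CellTiter-Glo; luminescence was recorded 30 min later at room temperature.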
# [6] = p53 small molecule agonists, cell-based qHTS assay (AID 1963582; active = well fitted activation curve with a large enough effect in the signal ratio in the repeat runs, not every such curve was filed as active; the % refers to the signal ratio)
# Summary of the method: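 Compounds are pin-transferred in DMSO onto p53RE-bla cells and incubated 16 h at 37 C. The B/G FRET beta-lactamase substrate is then applied for 2 h at RT and fluorescence recorded.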
# [7] = biological target: 5-hydroxytryptamine receptor 2A (Homo sapiens) (UniProt P28223); assay: 5-hydroxytryptamine receptor 2A (HTR2A) small molecule antagonists, cell-based qHTS assay (AID 1963586); note: nearly all actives have a fitted effect of over 45% in size
# Summary of the method: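 Antagonist-mode intracellular calcium assay: DOI (4 nM) added after 5 min compound pre-incubation at room temperature to dye-loaded HTR2A-CHO cells. Fluorescence followed for 3 min, sampled every second.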
# [8] = biological target: 5-hydroxytryptamine receptor 2A (Homo sapiens) (UniProt P28223); assay: 5-hydroxytryptamine receptor 2A (HTR2A) small molecule agonists, cell-based qHTS assay (AID 1963587); note: nearly all actives have a fitted effect of over 30% in size; note: potency is the fitted concentration of half-maximal effect
# Summary of the method: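 Kinetic calcium-flux fluorescence (2 min, 1 sec intervals) after compound addition in agonist mode. HTR2A-CHO cells were cultured 18 h, then dye-loaded 1 h at 37 C.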
# [9] = biological target: Muscarinic acetylcholine receptor M1 (Homo sapiens) (UniProt P11229); assay: Cholinergic receptor muscarinic 1 (CHRM1) small molecule antagonists, cell-based qHTS assay (AID 1963588); note: nearly all actives have a fitted effect of over 40% in size; note: potency is the fitted concentration of half-maximal effect
# Summary of the method: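 CHRM1-CHO calcium-flux assay, antagonist mode. Cells were seeded 18 h, dye-loaded 1 h at 37 C and given compound for 5 min at RT, then acetylcholine was added at 50nM. FDSS fluorescence was read 3 min; 15 concentrations, three runs.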
# [10] = biological target: Muscarinic acetylcholine receptor M1 (Homo sapiens) (UniProt P11229); assay: Cholinergic receptor muscarinic 1 (CHRM1) small molecule agonists, cell-based qHTS assay (AID 1963589); note: nearly all actives have a fitted effect of over 35% in size; note: potency is the fitted concentration of half-maximal effect
# Summary of the method: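 Each compound was tested at 15 concentrations across three independent runs on dye-loaded CHO cells stably expressing human CHRM1, reading intracellular calcium fluorescence kinetically at 1 sec intervals.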
# [11] = cAMP Responsive Elements (CRE) small molecule antagonists, cell-based qHTS assay (AID 1963591; active = well fitted inhibition curve with a large enough effect in the signal ratio in the repeat runs, not every such curve was filed as active; the % refers to the signal ratio)
# Summary of the method: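 Inhibition of NKH477-driven (0.25 uM final) CRE-beta-lactamase signal in HEK293T cells, 3 h compound exposure at 37 °C, detected by FRET substrate fluorescence.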
# [12] = biological target: Beta-2 adrenergic receptor (Homo sapiens) (UniProt P07550); assay: Adrenergic beta2 receptor (ADRB2) small molecule antagonists, cell-based qHTS assay (AID 1963592); note: nearly all actives have a fitted effect of over 50% in size; note: potency is the fitted concentration of half-maximal effect
# Summary of the method: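 Cells (CHO, stable ADRB2 overexpression) incubated 18-20hr at 37C; compounds added from DMSO; agonist mix (1nM isoproterenol, 100uM IBMX, 25uM Ro-20-1724) added; 0.5hr RT; d2-cAMP and anti-cAMP-cryptate added; 1hr RT; 665/615 nm read.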
# [13] = biological target: Beta-2 adrenergic receptor (Homo sapiens) (UniProt P07550); assay: Adrenergic beta2 receptor (ADRB2) small molecule agonists, cell-based qHTS assay (AID 1963593);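 note: CHO cells stably overexpressing human ADRB2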
# Summary of the method: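 CHO cells stably over-expressing ADRB2 were plated overnight at 37C, then dosed with compounds plus a stimulation mix containing 100uM IBMX and 25uM Ro-20-1724 for 0.5hr at room temperature. cAMP was measured by HTRF competition, 1hr.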
# [14] = biological target: D(2) dopamine receptor (Homo sapiens) (UniProt P14416); assay: Dopamine D2 receptor (DRD2) small molecule agonists, cell-based qHTS assay (AID 1963594); note: nearly all actives have a fitted effect of over 35% in size
# Summary of the method: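 cAMP accumulation in DRD2-HEK293 cells measured by HTRF after 1 h detection; compounds added 10 min before NKH477 (200nM […]) forskolin-analogue stimulation, 30 min at room temperature, with Ro20-1724 present at 0.1 mM final.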
# [15] = biological target: D(2) dopamine receptor (Homo sapiens) (UniProt P14416); assay: Dopamine D2 receptor (DRD2) small molecule antagonists, cell-based qHTS assay (AID 1963595; active = well fitted inhibition curve with a large enough effect in the signal ratio in the repeat runs, with a control signal flat; the % refers to the signal ratio; note: potency is the fitted concentration of half-maximal effect)
# Summary of the method: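 Readout: HTRF cAMP, cAMP-d2 competing with cellular cAMP for anti-cAMP cryptate, read after 1 h. Cells: DRD2-HEK293. Conditions: 0.1 mM Ro20-1724, 12 nM quinpirole, 200 nM NKH477, 30 min RT.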
# [16] = p53 small molecule agonists, cell-based qHTS assay with human liver microsomes (AID 1963577)
# Summary of the method: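 Compounds act here after metabolic activation: human liver microsomes and NADPH, both at 0.5 mg/mL final, were co-added to p53RE-bla cells. Incubation ran 16 h at 37 C, followed by LiveBLAzer detection.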
# [17] = p53 small molecule agonists, cell-based qHTS assay with human liver microsomes: qHTS cell viability counter screen (AID 1963579); note: nearly all actives have a fitted effect of over 45% in size; note: potency is the fitted concentration of half-maximal effect
# Summary of the method: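 Cells carrying the p53 response-element beta-lactamase reporter are treated for 16 h at 37 C with test compounds in the presence of human liver microsomes and NADPH (both 0.5 mg/mL final); ATP-based CellTiter-Glo luminescence then reports viability.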
# [18] = p53 small molecule agonists, cell-based qHTS assay with rat liver microsomes: qHTS cell viability counter screen (AID 1963580); note: nearly all actives have a fitted effect of over 45% in size; note: potency is the fitted concentration of half-maximal effect
# Summary of the method: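 HCT-116 p53RE-bla, 4,000 cells/well, 5 h pre-incubation; cpd + rat liver microsomes 0.5 mg/mL + NADPH 0.5 mg/mL (final); 16 h, 37 C; CellTiter-Glo, 30 min RT; luminescence.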
# [19] = cAMP Responsive Elements (CRE) small molecule agonists, cell-based qHTS assay (AID 1963590)
# Summary of the method: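 Cell line: CRE-bla HEK 293T; medium DMEM/10% dialyzed FBS/0.1 mM NEAA/1 mM pyruvate/25 mM HEPES; 3 h compound exposure; beta-lactamase FRET readout after 2 h substrate loading at RT.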
# [20] = biological target: Gonadotropin-releasing hormone receptor (Homo sapiens) (UniProt P30968); assay: Human gonadotropin-releasing hormone receptor (GnRHR) small molecule agonists, calcium flux assay in GnRHR-HEK293 cells (AID 1920063); note: nearly all actives have a fitted effect of over 35% in size
# Summary of the method: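 Fluorescence kinetics (480 nm excitation, 540 nm emission; 3 min, 1 s steps) report calcium mobilisation in human GnRHR-HEK293 cells in agonist mode. Dye incubation: 1 h, 37 C.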
# Chain of D(2) dopamine receptor (Homo sapiens) (P14416 whole entry, looked up): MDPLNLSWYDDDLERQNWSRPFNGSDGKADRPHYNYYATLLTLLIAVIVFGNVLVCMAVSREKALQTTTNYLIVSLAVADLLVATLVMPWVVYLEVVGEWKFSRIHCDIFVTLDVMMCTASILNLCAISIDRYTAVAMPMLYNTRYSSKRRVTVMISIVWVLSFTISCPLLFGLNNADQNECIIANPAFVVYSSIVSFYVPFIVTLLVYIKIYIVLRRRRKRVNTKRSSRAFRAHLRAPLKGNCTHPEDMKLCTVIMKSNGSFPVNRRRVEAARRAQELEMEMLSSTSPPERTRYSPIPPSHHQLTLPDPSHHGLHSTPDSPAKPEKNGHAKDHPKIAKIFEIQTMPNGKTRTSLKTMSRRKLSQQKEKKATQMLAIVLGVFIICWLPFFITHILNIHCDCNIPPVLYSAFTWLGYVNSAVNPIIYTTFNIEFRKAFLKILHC
# Chain of Muscarinic acetylcholine receptor M1 (Homo sapiens) (P11229 whole entry, looked up): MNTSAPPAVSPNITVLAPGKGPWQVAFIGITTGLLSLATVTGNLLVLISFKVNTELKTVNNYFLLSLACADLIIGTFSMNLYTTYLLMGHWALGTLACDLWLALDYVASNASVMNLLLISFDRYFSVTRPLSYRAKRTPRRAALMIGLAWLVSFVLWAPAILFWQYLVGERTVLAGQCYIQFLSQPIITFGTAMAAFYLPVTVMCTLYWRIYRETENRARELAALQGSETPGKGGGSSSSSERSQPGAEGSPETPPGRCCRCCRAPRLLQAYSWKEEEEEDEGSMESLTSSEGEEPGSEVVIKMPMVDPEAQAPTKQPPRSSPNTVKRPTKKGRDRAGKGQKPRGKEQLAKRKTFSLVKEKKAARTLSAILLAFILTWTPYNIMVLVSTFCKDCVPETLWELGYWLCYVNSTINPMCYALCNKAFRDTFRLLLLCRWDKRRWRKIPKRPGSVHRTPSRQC
# Chain of 5-hydroxytryptamine receptor 2A (Homo sapiens) (P28223 whole entry, looked up): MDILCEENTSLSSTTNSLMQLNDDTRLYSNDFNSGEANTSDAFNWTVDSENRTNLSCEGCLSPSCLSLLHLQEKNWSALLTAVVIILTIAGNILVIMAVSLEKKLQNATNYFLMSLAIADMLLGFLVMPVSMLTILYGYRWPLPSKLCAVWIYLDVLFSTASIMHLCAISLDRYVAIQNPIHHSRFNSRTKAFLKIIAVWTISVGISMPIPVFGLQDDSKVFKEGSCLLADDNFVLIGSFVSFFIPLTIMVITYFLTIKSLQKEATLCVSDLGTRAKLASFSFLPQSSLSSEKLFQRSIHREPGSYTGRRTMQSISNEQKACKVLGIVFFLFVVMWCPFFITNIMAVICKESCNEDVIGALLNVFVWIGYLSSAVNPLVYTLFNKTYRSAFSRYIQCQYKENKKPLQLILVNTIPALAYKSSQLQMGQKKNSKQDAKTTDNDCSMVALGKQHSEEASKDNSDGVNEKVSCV
# Chain of KiSS-1 receptor (Homo sapiens) (Q969F8 whole entry, looked up): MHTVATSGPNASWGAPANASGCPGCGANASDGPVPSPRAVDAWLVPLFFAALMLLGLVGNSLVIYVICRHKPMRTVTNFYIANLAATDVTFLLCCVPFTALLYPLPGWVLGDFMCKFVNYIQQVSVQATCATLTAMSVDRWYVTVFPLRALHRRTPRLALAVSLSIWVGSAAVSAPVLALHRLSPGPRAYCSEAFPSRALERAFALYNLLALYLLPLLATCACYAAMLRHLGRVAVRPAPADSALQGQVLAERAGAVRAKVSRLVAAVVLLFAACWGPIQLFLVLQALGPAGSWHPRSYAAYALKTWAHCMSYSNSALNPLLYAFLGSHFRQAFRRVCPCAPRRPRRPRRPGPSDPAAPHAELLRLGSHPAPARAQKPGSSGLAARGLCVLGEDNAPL
# Chain of Beta-2 adrenergic receptor (Homo sapiens) (P07550 whole entry, looked up): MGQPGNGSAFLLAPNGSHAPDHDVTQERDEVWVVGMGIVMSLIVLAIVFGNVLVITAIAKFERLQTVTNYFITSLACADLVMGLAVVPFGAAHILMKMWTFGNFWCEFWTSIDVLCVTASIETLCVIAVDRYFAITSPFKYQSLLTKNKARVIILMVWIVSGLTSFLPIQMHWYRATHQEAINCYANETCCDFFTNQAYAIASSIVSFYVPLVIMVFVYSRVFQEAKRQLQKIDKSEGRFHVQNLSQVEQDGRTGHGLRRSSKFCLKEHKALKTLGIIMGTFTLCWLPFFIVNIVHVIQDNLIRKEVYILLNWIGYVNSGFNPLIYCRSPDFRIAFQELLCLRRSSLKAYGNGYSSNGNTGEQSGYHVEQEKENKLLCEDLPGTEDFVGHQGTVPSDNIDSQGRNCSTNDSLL
# Chain of Gonadotropin-releasing hormone receptor (Homo sapiens) (P30968 whole entry, looked up): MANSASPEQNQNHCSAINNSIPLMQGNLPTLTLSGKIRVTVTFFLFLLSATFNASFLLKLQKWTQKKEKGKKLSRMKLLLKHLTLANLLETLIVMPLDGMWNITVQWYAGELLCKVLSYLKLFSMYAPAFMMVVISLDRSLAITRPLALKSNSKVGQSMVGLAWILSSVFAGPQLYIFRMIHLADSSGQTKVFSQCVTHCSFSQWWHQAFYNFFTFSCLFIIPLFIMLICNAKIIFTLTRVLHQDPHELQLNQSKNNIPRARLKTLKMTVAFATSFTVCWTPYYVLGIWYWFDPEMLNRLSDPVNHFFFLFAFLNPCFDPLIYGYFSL
Compound,Potency [1],Potency [2],Potency [3],Potency [4],Potency [5],Potency [6],Potency [7],Potency [8],Potency [9],Potency [10],Potency [11],Potency [12],Potency [13],Potency [14],Potency [15],Potency [16],Potency [17],Potency [18],Potency [19],Potency [20]
CC(C)=CC1C(C(=O)OCN2C(=O)C3=C(CCCC3)C2=O)C1(C)C (centres undefined),inactive,inactive,inactive,inactive,inactive,inactive,inactive,inactive,8.18 µM (active),inactive,inactive,inactive,inactive,inactive,inactive,–,–,–,–,–
COCCl,inactive,–,inactive,inactive,inactive,inactive,inactive,22.7 µM (active) and inactive,inactive,50.9 µM (active) and inactive,inactive,–,inactive,inactive,inactive,inactive,inactive,inactive,inactive,–
C1CN2CCN1CC2,inactive,inactive,inactive,–,inactive,–,inactive,inactive and 54.9 µM (active),inactive,inactive and 54.9 µM (active),inactive,inactive,inactive,inactive,inactive,–,inactive,inactive,inactive,–
CC1(C)Cc2cccc(O)c2O1,inactive,–,inactive,–,inactive,–,inactive,inactive,–,inactive,inactive,–,–,inactive,inactive,–,inactive,inactive,inactive,–
COP(=O)(OC)OC,inactive,–,inactive,inactive,inactive,inactive,inactive,55.4 µM (active) and inactive,inactive,49.4 µM (active) and inactive,inactive,inactive,inactive,inactive,inactive,inactive,inactive,inactive,inactive,–
N#Cc1ccncc1,inactive,inactive,–,inactive,inactive,inactive,inactive,inactive,inactive,inactive,inactive,inactive,–,–,inactive,inactive,inactive,inactive,inactive,–
CCOP(=O)(OCC)SCCSCC,inactive,inactive,–,–,inactive,inactive,inactive,–,inactive,inactive,inactive,inactive,inactive,inactive,inactive,–,inactive,inactive,inactive,–
CC(C)(O)C(=O)Nc1ccc([N+](=O)[O-])c(C(F)(F)F)c1,inactive,inactive,inactive,inactive,inactive,–,inactive,inactive,inactive,inactive,inactive,inactive,–,inactive,inactive,–,inactive,inactive,–,–
O=C1C2CC=CCC2C(=O)N1SC(Cl)(Cl)Cl (centres undefined),inactive and 26.9 µM (active),–,inactive,inactive,inactive,inactive,inactive,24.1 µM (active),–,inactive and 38.3 µM (active),inactive,inactive,inactive,inactive,inactive and 23.9 µM (active),inactive,inactive,inactive,–,–
COc1ccccc1OC,inactive,–,inactive,inactive,inactive,inactive,inactive,inactive,inactive,inactive,inactive,inactive,–,inactive,inactive,inactive,inactive,inactive,inactive,–
C=CCO,inactive,–,inactive,inactive,inactive,inactive,–,–,–,–,inactive,inactive and 61.1 µM (active),inactive,inactive,inactive,inactive,inactive,inactive,–,–
N#Cc1cc([N+](=O)[O-])ccc1N,inactive,inactive,inactive,inactive,inactive,inactive,inactive,inactive,inactive,inactive,inactive,inactive,inactive,inactive,inactive,inactive,inactive,inactive,inactive,inactive
Oc1ccccc1-c1ccccc1,inactive,inactive,–,inactive,inactive,inactive,inactive,inactive,inactive,inactive,inactive,inactive,inactive,inactive,inactive,inactive,inactive,inactive,inactive,–
CCCC[n+]1ccc(C)cc1,inactive and 27.2 µM (active),–,inactive and 39 µM (active),–,inactive,–,inactive,inactive and 43.4 µM (active) and 39 µM (active),inactive,inactive,inactive,inactive,inactive,inactive,inactive and 60.8 µM (active),–,inactive and 40.6 µM (active),inactive and 20.3 µM (active),inactive,–
Nc1ncn[nH]1,inactive,inactive,inactive,–,inactive,–,inactive,inactive,inactive,inactive,inactive,inactive,inactive,inactive,inactive,–,–,inactive,inactive,–
CCCCCCCCCCCC(=O)O,inactive,inactive,inactive,–,inactive,–,inactive,inactive,inactive,inactive,inactive,inactive,inactive,inactive,inactive,–,inactive,inactive,inactive,–
